About 250 (1.6%) of roughly 16,000 compounds were called active. This is one part of a sample in which actives are shown more often than they occur.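 Rule for the calls: active = inhibition above the average over every tested compound plus 3 SD (cut at about 40% in these data); inactive = the rest.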
tested on: Hepatitis C virus NS3 helicase; assay: HCV NS3 helicase inhibitors, primary screen, biochemical, fluorescence polarization, ChemBridge library (AID 687043); details: NS3h Cy5-dT15 DNA binding, at 100 µM, active compounds read high

| Compound | inhibition |
| --- | --- |
| COc1ccc(OC)c(C=NN2CCN(Cc3ccc(C)cc3C)CC2)c1 | 11.9% (inactive) |
| COc1cccc(C=C2C(=O)NC(=O)NC2=O)c1O | 15.5% (inactive) |
| O=C(Nc1cc(C(F)(F)F)ccc1Cl)C1CC(=O)N(c2ccc(Br)cc2)C1 (configuration not stated) | 2.2% (inactive) |
| CC(=O)n1nc(C)c2c(-c3ccccc3)c3cc(Br)ccc3nc21 | 0.3% (inactive) |
| COc1ccc(CNS(=O)(=O)c2ccc(Cl)cc2)cc1 | -5% (inactive) |
| C=CCN1C(=O)/C(=C\c2cc(OC)c(O)c([N+](=O)[O-])c2)C(=O)NC1=S | 81.2% (active) |
| CCOc1cc(/C=c2\sc3nc4ccccc4n3c2=O)ccc1OC(C)c1ccccc1 (configuration not stated) | 2.5% (inactive) |
| O=c1c2c(nc3cc(-c4cccc(F)c4)[nH]n13)CCS2 | 57.3% (active) |
| O=C(CN(c1cccc(Br)c1)S(=O)(=O)c1ccccc1)N1CCOCC1 | 3.1% (inactive) |
| CCc1c(C)nc2cc(-c3cccs3)[nH]n2c1=O | -7.2% (inactive) |
| O=C(Cn1cncn1)c1ccc(F)c(F)c1 | -2.3% (inactive) |
| O=c1[nH][nH]c(=O)c2cc(N3CCCC3)ccc12 | 4.3% (inactive) |
| Cc1nc(SCC#N)c(C#N)c(C)c1C | 9% (inactive) |
| COC(=O)c1ccccc1NC(=O)c1ccc(Cl)cc1 | -2.8% (inactive) |
| Cc1ccc(N2C(=O)NC(=O)/C(=C\c3ccc(I)cc3)C2=O)cc1 | 12.1% (inactive) |
| O=C(NC(Cc1ccc(O)cc1)C(=O)O)/C(=C/c1ccccc1)NC(=O)c1ccccc1 (configuration not stated) | -11.5% (inactive) |
| Cc1cccc(N2C(=O)S/C(=C/c3ccc(N(C)C)cc3)C2=O)c1 | 15.9% (inactive) |
| COc1ccc(-c2nc3sc(-c4ccc(OC)cc4)nc3s2)cc1 | 6% (inactive) |
| CCC(=O)N1CCN(c2ccc(C(=O)c3ccccc3)cc2F)CC1 | -2.8% (inactive) |
| O=C(NC(=S)Nc1ccc(-c2nc3cc(Cl)ccc3o2)cc1)c1ccco1 | 124% (active) |
| Cn1c(=O)n(CCOc2ccc(Br)cc2)c2ccccc21 | 13.9% (inactive) |
| CC(C)(C)N1C(=O)NC(=O)C(=Cc2cccs2)C1=O | 75.4% (active) |
| O=C(c1nn2c(c1Cl)NC(c1cccs1)CC2C(F)(F)F)N1CCN(c2ccc(F)cc2)CC1 (configuration not stated) | 5.2% (inactive) |

| Compound | inhibition |
| --- | --- |
| O=C1c2ccc(C(c3ccc4c(c3)C(=O)N(c3ccccc3)C4=O)(C(F)(F)F)C(F)(F)F)cc2C(=O)N1c1ccccc1 | 8.7% (inactive) |
| Cc1ccc(C(=O)Nc2ccc(C(C)C)cc2)cc1C | 3.2% (inactive) |
| CS(=O)(=O)N1CCN(C(=O)Cc2ccccc2)CC1 | 7.7% (inactive) |
| O=C(NC1C2CC3CC(C2)CC1C3)c1cccc(I)c1 (configuration not stated) | 15.2% (inactive) |
| COc1ccc(C2C=C(Nc3ccccc3)C(=O)N2c2ccccc2)c(OC)c1 (configuration not stated) | -9.5% (inactive) |
| O=C(/C=C/c1cc2c(cc1Br)OCO2)c1cccc([N+](=O)[O-])c1 | 2.3% (inactive) |
| COc1ccc(C(=O)CSc2nc(C)cc(C)n2)cc1[N+](=O)[O-] | 18% (inactive) |
| Cc1oc2cc(Br)c(O)cc2c1C(=O)OC(C)C | 9.4% (inactive) |
| COc1ccc(N=Cc2sccc2C)c([N+](=O)[O-])c1 | 4.3% (inactive) |
| COc1ccc2oc(=O)c(-c3ccc(I)cc3)cc2c1 | 1.3% (inactive) |
| O=C1NN(c2ccccc2)C(=O)/C1=C/c1c(Cl)cccc1Cl | 8.3% (inactive) |
| FC(F)(F)c1ccc(/C=N\N2CCN(Cc3cccc4ccccc34)CC2)cc1 | 3.6% (inactive) |
| CSc1ccc(C(C2=C(O)CC(C)(C)CC2=O)C2C(=O)CC(C)(C)CC2=O)cc1 (configuration not stated) | 5.7% (inactive) |
| CCCOC(=O)Cc1c(O)c2ccccc2[nH]c1=O | -1.3% (inactive) |
| COc1cc(C=C2C(=O)NC(=O)NC2=O)ccc1OCCOc1ccc([N+](=O)[O-])cc1 | 52.6% (active) |
| CCOC(=O)C1=C(C)N=c2s/c(=C/c3c[nH]c4ccccc34)c(=O)n2C1c1ccc(F)cc1 (configuration not stated) | -6.3% (inactive) |
| CC(C)c1ccc(/C=C(\C(=O)c2ccccc2Cl)c2nc3ccccc3o2)cc1 | 10.6% (inactive) |
| CCCCCCN1C(=O)C(=O)C(=C(O)c2ccccc2)C1c1ccccc1OC (configuration not stated) | 1.4% (inactive) |
| COc1ccccc1N1CCN(/N=C(/C)c2ccncc2)CC1 | -3.7% (inactive) |
| O=C(NCCN1CCOCC1)/C(=C/c1ccc(F)cc1)NC(=O)c1ccccc1 | 15.5% (inactive) |
| O=C(/C=C/c1ccc(Cl)cc1)Nc1ccc(-c2nc3ccccc3o2)c(O)c1 | 9.9% (inactive) |
| CCCCCCN1C(=O)C(O)=C(C(C)=O)C1c1ccc(Br)cc1 (configuration not stated) | -0.7% (inactive) |
| Cc1ccc2[nH]c(C)c(CN3CCOCC3)c(=O)c2c1 | -1.6% (inactive) |

| Compound | inhibition |
| --- | --- |
| Cc1ccc(N2C(=O)/C(=C/c3ccc(Oc4ccc([N+](=O)[O-])cn4)cc3)C(=O)NC2=S)cc1 | 25.1% (inactive) |
| CC(C)(C)C(=O)COc1ccc2c(-c3ccccc3)cc(=O)oc2c1 | 14.2% (inactive) |
| CCOc1ccc(NC(=O)CC2S/C(=N/N=C3/CCCc4ccccc43)NC2=O)cc1 (configuration not stated) | 16.3% (inactive) |
| Cc1ccc(S(=O)(=O)Nc2cc(-c3ccc(F)cc3)[nH]n2)cc1 | -6.5% (inactive) |
| Cc1cccc(NC(=O)CSc2ncn[nH]2)c1 | 1.3% (inactive) |
| COc1ccc2c(Cl)c(C(=O)NCc3ccc4c(c3)OCO4)sc2c1 | 17% (inactive) |
| Cc1ccccc1OCC(=O)Nc1ccc(OC(F)(F)F)cc1 | 2.3% (inactive) |
| COC(=O)c1cc(NC(=O)c2ccc(OC)cc2)cc(C(=O)OC)c1 | 1.9% (inactive) |
| FC(F)(F)c1cc(/C=C/c2ccccc2)n[nH]1 | 10.2% (inactive) |
| CCOc1cccc2c1N(C(=O)c1ccc(OC)cc1)C(C)(C)C(=S)C2=C1SC(C(=O)OC)=C(C(=O)OC)S1 | 0.9% (inactive) |
| O=C(O)CC1S/C(=N\N=C2/C(=O)Nc3ccccc32)N(c2ccc(O)cc2)C1=O (configuration not stated) | 1.8% (inactive) |
| Clc1ccc(Cn2c(CNc3ccc(Cl)cc3)nc3ccccc32)cc1 | 9.9% (inactive) |
| Oc1ccc(Br)cc1CN1CCN(Cc2ccccn2)CC1 | -7.5% (inactive) |
| O=C(Nc1ccc(Cl)cc1)/C(=C\c1cccc([N+](=O)[O-])c1)NC(=O)c1cccs1 | 0.7% (inactive) |
| COc1ccc(C2CC(=O)C3=C(C2)Nc2ccccc2NC3c2ccc(SC)cc2)cc1 (configuration not stated) | 11% (inactive) |
| Cc1ccc(/C=C/C(=O)Nc2cccc([N+](=O)[O-])c2)o1 | 6.1% (inactive) |
| Cc1cccc(NC(=O)/C=C/c2ccc(F)cc2)c1 | 2.2% (inactive) |
| COc1ccc(/C=c2\sc3n(c2=O)C(c2ccc(OC)cc2)C(C(=O)OC(C)C)=C(C)N=3)cc1 (configuration not stated) | -0.7% (inactive) |
| Cc1ccc(NC2=CC(=O)C=CC2=O)c(C)c1 | -2.9% (inactive) |
| Cc1cc(/C=C(/C#N)C(=O)Nc2ccc(F)cc2)c(C)n1-c1ccc(Cl)cc1 | -2.8% (inactive) |
| O=C(Nc1ccncc1)c1cc2ccccc2o1 | 11.4% (inactive) |
| COc1ccccc1NC(=O)C(=O)NCc1ccccc1 | -0.6% (inactive) |
| O=C(NC(c1ccccc1)c1ccccc1)c1ccc([N+](=O)[O-])cc1Cl | 14.7% (inactive) |

| Compound | inhibition |
| --- | --- |
| COC(=O)C1=C(C)NC2=C(C(=O)CC(c3ccc(OC)c(OC)c3)C2)C1c1ccc(OC)c(OC)c1 (configuration not stated) | 7.3% (inactive) |
| Cc1ccc(C(=O)Nc2ccc(Cl)cc2)cc1[N+](=O)[O-] | -9.5% (inactive) |
| O=C(NCc1ccco1)/C(=C/c1cccc(Oc2ccccc2)c1)NC(=O)c1ccccc1 | 9.7% (inactive) |
| O=C(NC(=S)Nc1ccc2oc(-c3cccnc3)nc2c1)c1ccc(Cl)cc1 | -3.5% (inactive) |
| COc1ccc(Br)cc1/C=C1/SC(=S)N(c2cccc(C(F)(F)F)c2)C1=O | 11.5% (inactive) |
| Cc1ccc(/C=C/C(=O)Nc2ccc(Br)cc2)o1 | 42.5% (active) |
| Cc1ccc(N2C(=O)CC(NCCc3ccccc3F)C2=O)cc1 (configuration not stated) | 8.2% (inactive) |
| C=CCOc1ccccc1C=C1C(=O)NC(=O)NC1=O | 34.9% (inactive) |
| OCCNC1CCCc2c1[nH]c1ccc(-c3ccccc3)cc21 (configuration not stated) | 2.8% (inactive) |
| O=C(Nc1ccc(Cl)c(Cl)c1)Nc1nnc(-c2ccc(F)cc2)s1 | 21.5% (inactive) |
| Cc1ccc(C(=O)C[n+]2cc(-c3ccccc3)n3c2CCCCC3)cc1 | 54.5% (active) |
| Cc1cc(NC(=O)c2ccc(-c3cccc([N+](=O)[O-])c3)o2)ccc1NC(=O)c1ccco1 | 14.7% (inactive) |
| O=C(/C=C/c1cccc([N+](=O)[O-])c1)Nc1ccc(O)c(-c2nc3ccccc3o2)c1 | 12.7% (inactive) |
| N#CC(C#N)=C1CCCc2ccccc2N1 | -4.1% (inactive) |
| O=C(c1ccncc1)N1N=C(c2ccc(Cl)cc2)CC1(O)C(F)(F)F (configuration not stated) | 13.4% (inactive) |
| O=C1N=C(N2CCCC2)S/C1=C\c1cccc(Br)c1 | 9.8% (inactive) |
| Cc1ccccc1NC(=O)C(=O)NCc1ccco1 | 10.2% (inactive) |
| CCC1=NN2C(=N)/C(=C/c3cc(Br)c(OCc4ccc(F)cc4)c(OC)c3)C(=O)N=C2S1 | 10.4% (inactive) |
| CCOc1ccccc1NC(=O)c1ccc(CN2CCOCC2)cc1 | 6.1% (inactive) |
| COc1cc(/C=C2/C(=O)N(c3ccccc3)N=C2C)ccc1OC(=O)c1cccs1 | 11.4% (inactive) |
| CCOC(=O)c1c(CN(CCO)CCO)n(C)c2c1cc(OC(C)=O)c1c2c(-c2ccccc2)nn1-c1ccccc1 | -6.5% (inactive) |
| CCOC(=O)C1=C(C)N=c2s/c(=C\c3ccc(F)cc3)c(=O)n2C1c1cccc(OC)c1 (configuration not stated) | 10% (inactive) |
| O=C(CCc1ccccc1)N1N=C(c2cccc([N+](=O)[O-])c2)CC1(O)C(F)(F)F (configuration not stated) | 8.7% (inactive) |

— PubChem BioAssay AID687043 (Milwaukee Institute for Drug Discovery, 2013)
